From PubChem
The entries come from a sample that favours hits as a whole.
HT1080NT lethal – kills 2HG-producing HT-1080-NT fibrosarcoma cells | HT-1080-NT fibrosarcoma viability, CellTiter-Glo ATP luminescence, 48 h | Potency, µM (doses to about 46.1 µM), hits mostly cytotoxic | hit rate 1.6% among 360,000;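 note: NT is the 2HG producing partner of a matched IDH1 knockdown line; nearly all actives have a fitted effect of over 55% in size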
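Fibrosarcoma NT cells, 750 per well in 5% FBS RPMI, were exposed to compound for 48 hours. Viability: CellTiter-Glo luminescence.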
IL1B secr inh – blocks inflammasome-driven IL-1 beta release; hit rate 4.7% among 360,000; THP-1 LPS/ATP IL-1B secretion, AlphaLISA, 16 h; active compounds read low; activity change, % at 57.5 µM; in the data active = activity change below about -50%; inconclusive = mostly about -30% to -49%
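Secreted IL-1B measured by AlphaLISA bead assay after 16 h compound exposure of THP-1 cells; compounds (final up to 57.5 uM) added 1 h before LPS (250 ng/mL) and ATP (1.25 mM) stimulation; lower signal means less secretion.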
12-LOX inh – ALOX12 (human) lipoxygenase inhibition | hit rate 1.1% among 580,000 | purified 12hLO, xylenol orange hydroperoxide absorbance | Potency, µM (titrated, usually from 108 µM), actives largely listed as inhibitors | AID 1671190
Target sequence (P18054 whole entry, looked up): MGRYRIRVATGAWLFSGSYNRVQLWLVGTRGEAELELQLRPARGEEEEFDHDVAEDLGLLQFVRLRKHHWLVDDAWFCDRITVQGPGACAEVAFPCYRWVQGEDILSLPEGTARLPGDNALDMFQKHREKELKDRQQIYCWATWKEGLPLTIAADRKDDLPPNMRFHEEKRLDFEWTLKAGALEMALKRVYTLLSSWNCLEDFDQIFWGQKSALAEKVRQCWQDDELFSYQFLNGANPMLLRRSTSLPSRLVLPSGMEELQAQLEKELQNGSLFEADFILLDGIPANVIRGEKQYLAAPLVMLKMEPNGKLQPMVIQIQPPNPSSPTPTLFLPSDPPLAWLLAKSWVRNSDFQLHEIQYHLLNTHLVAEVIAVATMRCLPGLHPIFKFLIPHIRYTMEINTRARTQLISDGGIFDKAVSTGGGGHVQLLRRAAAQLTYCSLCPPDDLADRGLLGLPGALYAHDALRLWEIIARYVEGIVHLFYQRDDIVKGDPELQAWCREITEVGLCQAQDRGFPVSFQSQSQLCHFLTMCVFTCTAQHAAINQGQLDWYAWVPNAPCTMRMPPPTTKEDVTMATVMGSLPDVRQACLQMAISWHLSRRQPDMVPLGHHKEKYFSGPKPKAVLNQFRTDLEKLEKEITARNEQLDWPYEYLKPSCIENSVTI
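Hydroperoxide product was detected by ferrous iron/xylenol orange as the 573 to 405 nm absorbance ratio. Arachidonic acid at 40 uM (final) was turned over for 30 min at room temperature by 150 nM human 12hLO, pH 7.0 Hepes buffer, after 15 min compound preincubation.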
DT40 TDP1 CPT – growth inhibition of DT40 Tdp1-/-;hTDP1 cells with camptothecin (screen for TDP1 inhibitors); hit rate 12% among 420,000; chicken DT40 Tdp1-/-;hTDP1 cells + 20 nM CPT, ATP luminescence, 48 h; Potency, µM (top dose mostly 46.2 µM), hits mostly inhibitors; note: nearly all actives have a fitted effect of over 55% in size
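Chicken DT40 Tdp1-/- cells complemented with human TDP1, 400 cells/well, exposed to compounds plus 20 nM camptothecin for at least 48 h at 37 C; viability read as ATP content by CellTiter-Glo luminescence.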
TDP1 cell noCPT – qHTS for Inhibitors of human tyrosyl-DNA phosphodiesterase 1 (TDP1): qHTS in cells in absence of CPT; Potency, µM (highest dose often 46.2 µM), hits mostly inhibitors; DT40 Tdp1-/- hTDP1 cells, no CPT, ATP luminescence, 48 h; hit rate 15% among 420,000; note: nearly all actives have a fitted effect of over 55% in size
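Seeded 400 DT40-hTDP1 cells/well (vehicle DMSO, no 20 nM CPT); pinned compounds; ≥48 hr at 37 °C; CellTiter-Glo luminescence as viability measure.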
HT1080 IDH1KD tx – kills HT-1080 cells with IDH1 knockdown | HT-1080 IDH1 knockdown viability, ATP luminescence, 48 h | Potency, µM (titrated, usually from 46.1 µM), actives largely listed as cytotoxic | hit rate 2% among 360,000 | AID 686971
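IDH1KD HT-1080 cells, 750/well, RPMI + 5% FBS; compound pinned after 2 h settling; 48 h, 37 °C; CellTiter-Glo luminescence; % activity normalised to DMSO and no-cell wells; curves fitted, classed by r2 and efficacy.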
Of the large screens only hits and unclear results are named; the others gave an inactive call. Unless noted, calls come from the whole dose curve; as a rule, active = well fitted curve in the direction sought with a large enough effect; inconclusive = small, poorly fitted or top-dose-only effect, or another doubt; inactive = no such curve, though single readings can be large; an effect the other way counts as inactive or inconclusive.

Cc1cc(/C=N/NC(N)=S)c(C)n1-c1ccc(Br)cc1	HT1080NT lethal inconclusive, 12-LOX inh inconclusive, DT40 TDP1 CPT 2.91µM, TDP1 cell noCPT 8.2µM, HT1080 IDH1KD tx inconclusive
CC(C)CNC(=S)N(CCN(C)C)Cc1cc2cc3c(cc2[nH]c1=O)OCO3	IL1B secr inh inconclusive, DT40 TDP1 CPT inconclusive, TDP1 cell noCPT 5.2µM
COc1cc(/C=N/Nc2ccccn2)cc(OC)c1O	IL1B secr inh -100, 12-LOX inh inconclusive, DT40 TDP1 CPT inconclusive, TDP1 cell noCPT inconclusive
O=C(NCCCN1CCOCC1)c1ccc(-c2ccc(N3CCCCCC3)nc2)cc1	none (no result: HT1080NT lethal, IL1B secr inh, DT40 TDP1 CPT, TDP1 cell noCPT, HT1080 IDH1KD tx)
Cc1cc(=O)n2cn[nH]c2n1	none
CCOC(=O)Nc1ccc(C(=O)OCC23CC4CC(CC(C4)C2)C3)cc1	none (no result: HT1080NT lethal, IL1B secr inh, DT40 TDP1 CPT, TDP1 cell noCPT, HT1080 IDH1KD tx)
CCC(=O)N1CCN(c2ccccc2NC(=O)Cc2ccc(Cl)cc2)CC1	TDP1 cell noCPT 23µM
CC(=O)Oc1c(-c2ccc(Br)o2)oc2ccccc2c1=O	12-LOX inh 35µM, DT40 TDP1 CPT 26µM, TDP1 cell noCPT 15µM, HT1080 IDH1KD tx inconclusive
CC(C)C(=O)NC(c1ccccc1)c1cc([N+](=O)[O-])c2cccnc2c1O (centres undefined)	HT1080NT lethal inconclusive, 12-LOX inh inconclusive, DT40 TDP1 CPT 18µM, TDP1 cell noCPT inconclusive, HT1080 IDH1KD tx 16µM
O=C(N/N=C/c1cccs1)c1cccc(S(=O)(=O)Nc2ccc(Cl)cc2)c1	HT1080NT lethal 11.6µM, DT40 TDP1 CPT inconclusive, TDP1 cell noCPT inconclusive, HT1080 IDH1KD tx 16.4µM
O=C1NCc2ccccc2CC12CCN(Cc1cccc(F)c1F)CC2	none (no result: HT1080NT lethal, IL1B secr inh, DT40 TDP1 CPT, TDP1 cell noCPT, HT1080 IDH1KD tx)
Cc1[nH]ncc1CNC(=O)C1CCCN(Cc2ccncc2)CCC(=O)NCC1 (centres undefined)	none (no result: HT1080NT lethal, IL1B secr inh, DT40 TDP1 CPT, TDP1 cell noCPT, HT1080 IDH1KD tx)
CCc1cc2c(=O)c(-c3nc4ccccc4n3C)coc2c(CN2CCCC(C)C2)c1O (centres undefined)	DT40 TDP1 CPT inconclusive, TDP1 cell noCPT 9.2µM
CCC(C(=O)NCc1ccc2c(c1)CCN2C(=O)c1ccc(F)cc1)c1ccccc1 (centres undefined)	none (no result: HT1080NT lethal, IL1B secr inh, HT1080 IDH1KD tx)
CC1(C(=O)Nc2cnc3ccccc3c2)CCN1Cc1ccc2c(c1)OCCO2 (centres undefined)	DT40 TDP1 CPT inconclusive, TDP1 cell noCPT inconclusive
NC(=S)N=Nc1c(O)n(CCCl)c2ccc(Cl)cc12	DT40 TDP1 CPT inconclusive, TDP1 cell noCPT 23.1µM, HT1080 IDH1KD tx inconclusive
O=C(NCc1nnc2ccccn12)[C@H]1CNC[C@H](C(=O)N2CCOCC2)C1	none (no result: HT1080NT lethal, IL1B secr inh, DT40 TDP1 CPT, TDP1 cell noCPT, HT1080 IDH1KD tx)
COc1cc(OC)cc(C(=O)NCC2CCCN(Cc3ccc(SC)cc3)C2)c1 (centres undefined)	IL1B secr inh inconclusive, DT40 TDP1 CPT inconclusive, TDP1 cell noCPT 16µM
CCOC(=O)C1CCN(C(=O)c2ccc(S(=O)(=O)Nc3ccccc3Cl)cc2)CC1	IL1B secr inh inconclusive, DT40 TDP1 CPT inconclusive, TDP1 cell noCPT 12µM
Cc1ccc(C)c(Cn2c(CN3CCN(Cc4ccccc4)CC3)nc3c2c(=O)[nH]c(=O)n3C)c1	none (no result: HT1080NT lethal, IL1B secr inh, DT40 TDP1 CPT, TDP1 cell noCPT, HT1080 IDH1KD tx)
CCC(=O)NC(c1cccs1)c1cc(Cl)c2ccccc2c1O (centres undefined)	none (no result: HT1080NT lethal, IL1B secr inh, DT40 TDP1 CPT, TDP1 cell noCPT, HT1080 IDH1KD tx)
O=C(N/N=C/c1ccc2c(c1)OCO2)c1ccc2ccccc2n1	HT1080 IDH1KD tx inconclusive
COCCNc1nc(NCc2ccccc2F)c2sccc2n1	DT40 TDP1 CPT 18µM, TDP1 cell noCPT 18µM
O=C(Nc1ccc(Cl)cc1)c1cnn2c1NC(c1ccccc1)=CC2c1ccccc1 (centres undefined)	DT40 TDP1 CPT inconclusive, TDP1 cell noCPT inconclusive (no result: HT1080NT lethal, IL1B secr inh, HT1080 IDH1KD tx)
CC(C)(C)c1ccc(CC(=O)N2CCC2(C)C(=O)Nc2cnc3ccccc3c2)cc1 (centres undefined)	HT1080NT lethal inconclusive, DT40 TDP1 CPT 20.6µM, TDP1 cell noCPT 11.6µM, HT1080 IDH1KD tx inconclusive
COc1ccccc1NC(=O)NC1(C(=O)N2CCCCC2)CCCCC1	IL1B secr inh -76
COc1cc(C(=O)Nc2sc3c(c2C#N)CCN(C(C)=O)C3)cc(OC)c1OC	DT40 TDP1 CPT inconclusive, TDP1 cell noCPT inconclusive
